# Laboratory results taken from PubChem BioAssay (EPA / NIEHS).
# Where “and” joins values, the source holds several entries; their conditions need not be identical. Equal values may be shown once. Records with an inconclusive call do not appear. Calls of active or inactive are those of the source. Rule for the calls: active = hit-call score of the fitted dose curve at least 0.9, where 1 is the maximum; inconclusive = response in the unintended direction; inactive = score below 0.9.
# Key:
# [1] = target: Estrogen receptor (Homo sapiens) (UniProt P03372); assay: ATG_hERa_XSP1: Attagene TRANS-FACTORIAL Multi-Species (XSP1) HepG2 Assay for human Estrogen Receptor (ESR1) (AID 2283780)
# Outline: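 Reporter transcripts from multiplexed GAL4-UAS units driven by NR-Gal4 chimeras in transiently transfected HepG2 were measured by RT-PCR with capillary electrophoresis 24 h post-dose, with 3 nM 6-alpha-fluorotestosterone present; gain-of-signal relative to DMSO.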
# [2] = test system: turtle Estrogen Receptor (ESR1), gene 101933533; assay: ATG_trERa_XSP1: Attagene TRANS-FACTORIAL Multi-Species (XSP1) HepG2 Assay for turtle Estrogen Receptor (ESR1) (AID 2283781)
# Outline: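 Cell-based chimeric NR-Gal4 transactivation; HepG2; 24 h dosing; mRNA reporter detected by RT-PCR and capillary electrophoresis fluorescence.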
# [3] = test system: turtle Androgen Receptor (AR), gene 101947425; assay: ATG_trAR_XSP1: Attagene TRANS-FACTORIAL Multi-Species (XSP1) HepG2 Assay for turtle Androgen Receptor (AR) (AID 2283786)
# Outline: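 Partial androgen stimulation is provided by 3 nM 6-alpha-fluorotestosterone in a multi-species trans-factorial panel expressing a turtle AR–GAL4 fusion in HepG2. After 24 h, reporter mRNA is measured by RT-PCR and capillary electrophoresis and fitted upward against DMSO.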
# [4] = target: Estrogen receptor beta (Homo sapiens) (UniProt Q92731); assay: ATG_hERb_XSP1: Attagene TRANS-FACTORIAL Multi-Species (XSP1) HepG2 Assay for human Estrogen Receptor (ESR2) (AID 2283788)
# Outline: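 Multiplexed trans-activation in transfected HepG2: ERβ-Gal4 reporter transcripts after 24 h treatment, detected by RT-PCR plus capillary electrophoresis.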
# [5] = target: GAL4 Transcription Factor (Internal Marker), GAL4 (gene 855828) (UniProt P04386); assay: ATG_GAL4_XSP1: Attagene TRANS-FACTORIAL Multi-Species (XSP1) HepG2 Assay for GAL4 Transcription Factor (Internal Marker) (AID 2283789)
# Outline: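 This background-control endpoint measures GAL4-driven reporter mRNA via RT-PCR and capillary electrophoresis of labelled fragments. Transiently transfected HepG2 cells were treated 24 h, with 3 nM 6-alpha-fluorotestosterone included, and gain-of-signal was fitted against DMSO.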
# [6] = ATG_M_06_XSP1: Attagene TRANS-FACTORIAL Multi-Species (XSP1) HepG2 Assay for M06 Transcription Factor (Internal Marker) (AID 2283790)
# Outline: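 This background-control readout tracks M06 reporter mRNA, measured by RT-PCR and capillary electrophoresis. HepG2 cells transiently carrying the GAL4-UAS reporter panel were dosed for 24 h with 3 nM 6-alpha-fluorotestosterone added for partial AR stimulation; increases were scored relative to DMSO.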
# [7] = ATG_M_61_XSP1: Attagene TRANS-FACTORIAL Multi-Species (XSP1) HepG2 Assay for M61 Transcription Factor (Internal Marker) (AID 2283797)
# Outline: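 Background-control readout: reporter transcripts measured by RT-PCR and capillary electrophoresis 24 h after dosing transiently transfected HepG2 multi-reporter cells, with 3 nM 6-alpha-fluorotestosterone present. Fitted in the positive direction relative to DMSO.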
# [8] = ATG_M_32_XSP1: Attagene TRANS-FACTORIAL Multi-Species (XSP1) HepG2 Assay for M32 Transcription Factor (Internal Marker) (AID 2283799)
# Outline: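 Reporter transcripts from the M32 internal-control unit measured by RT-PCR, FAM labelling, HpaI digestion and capillary electrophoresis after 24 h compound exposure of transfected HepG2, 3 nM 6-alpha-fluorotestosterone included; DMSO baseline, positive-direction fit.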
# [9] = target: Peroxisome proliferator-activated receptor gamma (Homo sapiens) (UniProt P37231); assay: ATG_hPPARg_XSP1: Attagene TRANS-FACTORIAL Multi-Species (XSP1) HepG2 Assay for human Peroxisome Proliferator-activated Receptor gamma (PPARg) (AID 2283800)
# Outline: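 Reporter mRNA induction, measured by RT-PCR with capillary electrophoresis 24 h after dosing, scored as gain over DMSO. Transfected HepG2 cells express exogenous NR-Gal4 chimeras driving GAL4-UAS reporters; medium includes 3 nM 6-alpha-fluorotestosterone.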
# [10] = test system: zebrafish Peroxisome Proliferator-activated Receptor gamma (PPARg), gene 557037; assay: ATG_zfPPARg_XSP1: Attagene TRANS-FACTORIAL Multi-Species (XSP1) HepG2 Assay for zebrafish Peroxisome Proliferator-activated Receptor gamma (PPARg) (AID 2283801)
# Outline: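 Trans-activation readout of chimeric zebrafish PPARg–GAL4 in transiently transfected human HepG2 cells, 24 h chemical exposure (medium includes 3 nM 6-alpha-fluorotestosterone). Reporter transcripts measured by RT-PCR and capillary electrophoresis, fitted as gain over DMSO.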
# [11] = target: Nuclear receptor subfamily 1 group I member 2 (Mus musculus) (UniProt O54915); assay: ATG_mPXR_XSP1: Attagene TRANS-FACTORIAL Multi-Species (XSP1) HepG2 Assay for mouse Pregnane X Receptor (PXR) (AID 2283803)
# Outline: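 Transiently transfected HepG2 cells expressing a receptor-Gal4 chimera drive a GAL4-UAS reporter; 3 nM 6-alpha-fluorotestosterone included. Reporter mRNA read 24 h post-dose by RT-PCR and capillary electrophoresis; gain of signal relative to DMSO.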
# [12] = target: frog Thyroid hormone Receptor alpha (TRa), thra-a (gene 397942) (UniProt P15204); assay: ATG_frTRa_XSP1: Attagene TRANS-FACTORIAL Multi-Species (XSP1) HepG2 Assay for frog Thyroid hormone Receptor alpha (TRa) (AID 2283804)
# Outline: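 Reporter transcript induction, measured by RT-PCR with 6-FAM labelling and capillary electrophoresis, 24 hr after dosing transiently transfected HepG2 cells expressing a frog TRa-GAL4 fusion; medium contained 3 nM 6-alpha-fluorotestosterone; increase over DMSO scored.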
# [13] = target: human Thyroid hormone Receptor alpha (TRa), THRA (gene 7067) (UniProt P10827); assay: ATG_hTRa_XSP1: Attagene TRANS-FACTORIAL Multi-Species (XSP1) HepG2 Assay for human Thyroid hormone Receptor alpha (TRa) (AID 2283805)
# Outline: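 Reporter transcripts from the human TRa-Gal4 TRANS unit quantified by RT-PCR, fluorescent labeling and capillary electrophoresis after 24 hours of chemical exposure in transfected HepG2 cells; medium contains 3 nM 6-alpha-fluorotestosterone. Positive direction fit against DMSO.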
# [14] = test system: turtle Thyroid Hormone Receptor, alpha (TRa), gene 101949057; assay: ATG_trTRa_XSP1: Attagene TRANS-FACTORIAL Multi-Species (XSP1) HepG2 Assay for turtle Thyroid Hormone Receptor, alpha (TRa) (AID 2283806)
# Outline: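 After 24 h chemical exposure, reporter transcripts were measured by RT-PCR with fluorescent primer extension, HpaI digestion and capillary electrophoresis. Cells were transiently transfected HepG2 expressing exogenous NR-Gal4 chimeras; medium contained 3 nM 6-alpha-fluorotestosterone; fitted upward relative to DMSO.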
# [15] = target: zebrafish Thyroid Hormone Receptor alpha (TRa), thraa (gene 30670) (UniProt Q98867); assay: ATG_zfTRa_XSP1: Attagene TRANS-FACTORIAL Multi-Species (XSP1) HepG2 Assay for zebrafish Thyroid Hormone Receptor alpha (TRa) (AID 2283807)
# Outline: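 Reporter transcripts driven by a chimeric zebrafish TRa–Gal4 protein were measured by RT-PCR with fluorescent labelling and capillary electrophoresis. These came from transiently transfected HepG2 cells after 24 h chemical exposure, with 3 nM 6-alpha-fluorotestosterone added; baseline was DMSO.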
# AR (gene 367) [16] = target: AR (gene 367) (UniProt P10275); assay: ACEA_AR_agonist_80hr: ACEA Biosciences xCELLigence Real-Time Cell Analysis on Androgen Receptor Agonism for Proliferation (AID 2283783);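 note: hits increase impedance growth signal above DMSO baseline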
# Outline: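 Real-time cell-growth kinetics were recorded by electrode impedance in 22Rv1 cells exposed to test chemicals up to 100 uM final; the 80 h timepoint served as the readout, fitted upward relative to DMSO controls, in biological duplicate.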
# AR (gene 367) [17] = target: AR (gene 367) (UniProt P10275); assay: ACEA_AR_antagonist_80hr: ACEA Biosciences xCELLigence Real-Time Cell Analysis on Androgen Receptor Antagonism for Proliferation (AID 2283787);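 note: 22Rv1 human prostate cancer cells with growth followed by electrical impedance; hits lower the impedance growth signal relative to DMSO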
# Outline: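 Using 22Rv1 cells held in assay medium, we dosed compounds (100 uM maximum final, 1:4 serial, eight points, 0.5% DMSO at top) and recorded cell-electrode impedance; the 80 hr timepoint was analyzed against DMSO.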
# [18] = STM_H9_NormalizedViability: Cytotoxicity Assessment at 120 hours in the Stemina devTOX quickPredict H9 human embryonic stem cell (hESC)-based Assay (AID 2283784)
# Outline: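 Viability of the cell layer was taken from live-cell protease cleavage of a fluorogenic substrate after compound exposure of undifferentiated H9 stem cells, with replenishment each 24h. Fluorescence was normalized to vehicle (0.1% DMSO).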
# AR (gene 367), sequence (P10275 whole entry, looked up): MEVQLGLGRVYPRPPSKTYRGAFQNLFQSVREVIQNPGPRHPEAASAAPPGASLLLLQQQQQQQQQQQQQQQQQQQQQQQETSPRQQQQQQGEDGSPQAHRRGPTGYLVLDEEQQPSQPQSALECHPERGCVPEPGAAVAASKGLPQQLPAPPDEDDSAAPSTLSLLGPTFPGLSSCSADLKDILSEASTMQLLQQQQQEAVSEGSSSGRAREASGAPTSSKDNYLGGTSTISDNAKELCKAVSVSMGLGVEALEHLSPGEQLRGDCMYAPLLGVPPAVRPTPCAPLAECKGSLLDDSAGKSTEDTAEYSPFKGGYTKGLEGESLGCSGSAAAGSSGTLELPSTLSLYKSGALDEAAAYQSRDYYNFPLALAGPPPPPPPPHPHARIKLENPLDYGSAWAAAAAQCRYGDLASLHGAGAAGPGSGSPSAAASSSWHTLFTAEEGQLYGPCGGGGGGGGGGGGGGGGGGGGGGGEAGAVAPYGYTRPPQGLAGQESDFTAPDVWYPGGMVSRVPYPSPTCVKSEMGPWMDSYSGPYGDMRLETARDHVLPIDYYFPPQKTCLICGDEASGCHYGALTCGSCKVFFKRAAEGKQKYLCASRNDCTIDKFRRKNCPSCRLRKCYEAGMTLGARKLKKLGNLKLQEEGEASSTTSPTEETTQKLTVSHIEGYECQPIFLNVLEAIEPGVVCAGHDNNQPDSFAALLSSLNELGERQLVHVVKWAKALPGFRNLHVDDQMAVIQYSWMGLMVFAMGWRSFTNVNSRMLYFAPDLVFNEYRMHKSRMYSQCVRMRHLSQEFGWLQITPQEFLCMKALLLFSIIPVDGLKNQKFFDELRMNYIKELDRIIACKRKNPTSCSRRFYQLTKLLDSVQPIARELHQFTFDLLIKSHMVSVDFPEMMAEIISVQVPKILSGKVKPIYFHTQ
# Estrogen receptor beta (Homo sapiens), sequence (Q92731 whole entry, looked up, the tested form may be a part): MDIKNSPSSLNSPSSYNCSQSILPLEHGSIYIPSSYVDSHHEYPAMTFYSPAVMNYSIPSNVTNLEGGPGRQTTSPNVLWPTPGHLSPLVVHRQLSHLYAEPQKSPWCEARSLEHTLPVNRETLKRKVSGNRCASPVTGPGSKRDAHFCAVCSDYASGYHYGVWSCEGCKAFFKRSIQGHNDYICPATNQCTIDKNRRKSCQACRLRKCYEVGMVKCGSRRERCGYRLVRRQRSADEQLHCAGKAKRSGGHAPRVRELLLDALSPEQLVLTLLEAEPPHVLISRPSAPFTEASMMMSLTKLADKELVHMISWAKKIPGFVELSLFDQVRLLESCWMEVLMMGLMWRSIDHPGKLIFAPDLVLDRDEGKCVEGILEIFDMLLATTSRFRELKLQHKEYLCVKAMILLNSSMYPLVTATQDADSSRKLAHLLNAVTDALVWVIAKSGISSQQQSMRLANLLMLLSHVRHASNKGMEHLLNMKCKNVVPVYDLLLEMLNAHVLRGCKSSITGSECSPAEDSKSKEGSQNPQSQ
# zebrafish Thyroid Hormone Receptor alpha (TRa), thraa (gene 30670), sequence (Q98867 whole entry, looked up, the tested form may be a part): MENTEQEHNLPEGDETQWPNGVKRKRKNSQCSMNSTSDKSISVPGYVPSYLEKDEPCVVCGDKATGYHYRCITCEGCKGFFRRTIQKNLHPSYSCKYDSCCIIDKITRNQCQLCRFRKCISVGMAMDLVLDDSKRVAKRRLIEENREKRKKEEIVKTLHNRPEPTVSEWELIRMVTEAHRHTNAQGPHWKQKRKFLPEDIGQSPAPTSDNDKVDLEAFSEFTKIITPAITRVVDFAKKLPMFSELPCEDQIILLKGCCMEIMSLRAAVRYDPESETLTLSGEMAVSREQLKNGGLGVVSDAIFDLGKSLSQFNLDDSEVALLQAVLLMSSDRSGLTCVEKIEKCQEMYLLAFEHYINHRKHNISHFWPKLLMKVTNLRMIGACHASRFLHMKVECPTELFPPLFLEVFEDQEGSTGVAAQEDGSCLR
# human Thyroid hormone Receptor alpha (TRa), THRA (gene 7067), sequence (P10827 whole entry, looked up, the tested form may be a part): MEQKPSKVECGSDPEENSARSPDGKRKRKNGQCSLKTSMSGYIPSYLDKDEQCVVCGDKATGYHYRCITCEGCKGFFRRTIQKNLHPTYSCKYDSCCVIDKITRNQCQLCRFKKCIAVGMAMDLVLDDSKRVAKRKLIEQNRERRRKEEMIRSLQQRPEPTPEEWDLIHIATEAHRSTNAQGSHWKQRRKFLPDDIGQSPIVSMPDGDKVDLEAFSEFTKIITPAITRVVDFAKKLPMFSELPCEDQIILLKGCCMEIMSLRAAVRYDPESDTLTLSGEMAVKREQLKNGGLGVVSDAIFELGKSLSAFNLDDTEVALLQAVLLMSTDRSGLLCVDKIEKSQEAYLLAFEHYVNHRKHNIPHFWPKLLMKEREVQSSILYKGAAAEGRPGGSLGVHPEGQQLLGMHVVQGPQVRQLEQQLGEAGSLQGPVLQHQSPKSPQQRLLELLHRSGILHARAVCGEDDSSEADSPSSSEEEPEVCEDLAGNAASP
# Estrogen receptor (Homo sapiens), sequence (P03372 whole entry, looked up, the tested form may be a part): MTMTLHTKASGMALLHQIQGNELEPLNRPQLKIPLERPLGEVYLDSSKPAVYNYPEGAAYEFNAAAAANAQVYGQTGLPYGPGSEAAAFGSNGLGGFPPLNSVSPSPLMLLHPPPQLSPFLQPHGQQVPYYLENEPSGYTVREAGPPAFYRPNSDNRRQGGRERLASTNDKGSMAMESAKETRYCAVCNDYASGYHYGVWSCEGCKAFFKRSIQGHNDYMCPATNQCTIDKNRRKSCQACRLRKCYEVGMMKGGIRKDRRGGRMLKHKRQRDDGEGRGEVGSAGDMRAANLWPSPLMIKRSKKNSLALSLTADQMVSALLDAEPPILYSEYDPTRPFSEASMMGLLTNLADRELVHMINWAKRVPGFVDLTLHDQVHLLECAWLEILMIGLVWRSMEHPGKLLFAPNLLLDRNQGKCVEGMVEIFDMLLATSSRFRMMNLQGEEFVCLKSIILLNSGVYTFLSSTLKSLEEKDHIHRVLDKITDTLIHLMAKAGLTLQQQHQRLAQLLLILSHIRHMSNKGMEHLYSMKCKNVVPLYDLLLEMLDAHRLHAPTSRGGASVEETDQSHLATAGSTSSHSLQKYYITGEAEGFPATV
# frog Thyroid hormone Receptor alpha (TRa), thra-a (gene 397942), sequence (P15204 whole entry, looked up, the tested form may be a part): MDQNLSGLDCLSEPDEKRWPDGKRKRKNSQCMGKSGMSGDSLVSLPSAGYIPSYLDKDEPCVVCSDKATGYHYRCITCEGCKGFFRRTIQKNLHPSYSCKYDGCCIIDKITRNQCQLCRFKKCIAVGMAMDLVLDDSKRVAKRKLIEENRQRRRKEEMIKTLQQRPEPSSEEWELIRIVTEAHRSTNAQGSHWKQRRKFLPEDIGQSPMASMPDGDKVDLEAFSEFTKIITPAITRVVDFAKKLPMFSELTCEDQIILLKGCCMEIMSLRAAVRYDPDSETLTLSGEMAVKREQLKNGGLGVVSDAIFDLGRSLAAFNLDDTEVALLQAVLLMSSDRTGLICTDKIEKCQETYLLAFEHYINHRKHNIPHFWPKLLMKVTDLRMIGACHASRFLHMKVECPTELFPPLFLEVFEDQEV
# Peroxisome proliferator-activated receptor gamma (Homo sapiens), sequence (P37231 whole entry, looked up, the tested form may be a part): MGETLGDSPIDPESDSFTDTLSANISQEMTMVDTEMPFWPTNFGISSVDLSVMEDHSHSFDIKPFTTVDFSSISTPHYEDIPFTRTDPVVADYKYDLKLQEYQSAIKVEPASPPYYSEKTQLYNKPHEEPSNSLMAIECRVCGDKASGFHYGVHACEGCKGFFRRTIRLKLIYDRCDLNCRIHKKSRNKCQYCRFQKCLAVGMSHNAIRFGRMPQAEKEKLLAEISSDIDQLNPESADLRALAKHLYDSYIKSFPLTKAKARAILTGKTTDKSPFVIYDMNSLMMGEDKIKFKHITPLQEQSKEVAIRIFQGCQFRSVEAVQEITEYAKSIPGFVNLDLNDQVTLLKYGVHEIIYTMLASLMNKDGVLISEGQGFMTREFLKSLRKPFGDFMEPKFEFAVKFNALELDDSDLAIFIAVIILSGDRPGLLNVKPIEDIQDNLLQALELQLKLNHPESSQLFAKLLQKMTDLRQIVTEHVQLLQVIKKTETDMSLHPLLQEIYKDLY
# GAL4 Transcription Factor (Internal Marker), GAL4 (gene 855828), sequence (P04386 whole entry, looked up, the tested form may be a part): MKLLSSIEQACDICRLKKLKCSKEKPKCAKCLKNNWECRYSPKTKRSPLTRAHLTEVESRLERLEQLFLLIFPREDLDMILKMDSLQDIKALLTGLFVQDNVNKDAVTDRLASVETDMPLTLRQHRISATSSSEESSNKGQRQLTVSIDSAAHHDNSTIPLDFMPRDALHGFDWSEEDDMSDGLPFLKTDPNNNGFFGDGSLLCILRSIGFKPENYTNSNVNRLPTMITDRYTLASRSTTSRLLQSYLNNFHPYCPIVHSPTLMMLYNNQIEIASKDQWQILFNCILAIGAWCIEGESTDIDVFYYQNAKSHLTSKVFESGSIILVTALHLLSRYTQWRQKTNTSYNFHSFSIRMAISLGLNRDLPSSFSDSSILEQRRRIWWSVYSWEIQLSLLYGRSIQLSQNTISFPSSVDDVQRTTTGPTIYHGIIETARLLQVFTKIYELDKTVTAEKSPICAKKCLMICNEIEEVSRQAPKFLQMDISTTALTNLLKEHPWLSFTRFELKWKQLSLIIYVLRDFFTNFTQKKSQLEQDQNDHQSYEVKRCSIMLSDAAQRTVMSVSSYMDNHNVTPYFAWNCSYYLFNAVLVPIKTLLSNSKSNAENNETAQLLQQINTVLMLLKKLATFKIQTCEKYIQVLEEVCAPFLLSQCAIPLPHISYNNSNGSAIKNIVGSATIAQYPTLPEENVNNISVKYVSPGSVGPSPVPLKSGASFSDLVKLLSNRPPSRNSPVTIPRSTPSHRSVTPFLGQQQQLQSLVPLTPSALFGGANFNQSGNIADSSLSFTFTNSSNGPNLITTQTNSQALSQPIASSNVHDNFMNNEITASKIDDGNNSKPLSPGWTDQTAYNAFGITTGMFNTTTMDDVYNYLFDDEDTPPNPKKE
structure (smiles),measurement,setting,value
C[C@]12CCC(=O)C=C1CC[C@@H]1[C@@H]2CC[C@]2(C)C(=O)CC[C@@H]12,AC50,[1],0.00335 µM (active)
same,AC50,[2],4.61 nM (active) and 4.8 nM (active)
same,AC50,[3],0.658 µM (active)
same,AC50,[4],16.4 nM (active) and 8 nM (active)
same,outcome,[5],inactive
same,outcome,[6],inactive
same,outcome,[7],inactive
same,outcome,[8],inactive
same,outcome,[9],inactive
same,outcome,[10],inactive
same,AC50,[11],2.3 µM (active)
same,outcome,[12],inactive
same,outcome,[13],inactive
same,outcome,[14],inactive
same,outcome,[15],inactive
Cc1ccccc1CO[C@@H]1C[C@@]2(C(C)C)CC[C@]1(C)O2,outcome,AR (gene 367) [16],inactive
same,AC50,AR (gene 367) [17],76.6 µM (active)
CC1=C2C[C@H]3[C@@H](CC=C4C[C@@H](O)CC[C@@]43C)[C@@H]2CC[C@]12O[C@@H]1C[C@H](C)CN[C@H]1[C@H]2C,outcome,[18],inactive
same,AC50,AR (gene 367) [17],80.8 µM (active)
COS(=O)(=O)OC,outcome,[18],inactive
